Laboratory results as given in PubChem BioAssay AID1159580 (chemical genetic matrix, 2015).
About 2,000 (36%) of roughly 5,500 compounds were called active. Roughly 18% stayed inconclusive and do not appear here. Rule as the data show it: active = normalized growth mostly below about 0.91 (no sharp cut-off); inconclusive = no clear call, values can overlap the other calls; inactive = mostly above about 0.92. This is one part of the list.

Assay: chemical genetic growth profiling, strain panel (AID 1159580);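 also: tested at 20 µM; growth read once vehicle control cultures reached saturation at 30 °C; 1 = growth at the plate median or of vehicle wells; lower values mean less growth of the strain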
Settings: S. cerevisiae deletion strains, growth OD

Measured: normalized growth

O=C(NC(=O)c1c(F)cccc1F)Nc1ccc(Cl)cc1
inactive: locus YAL021C, strain ccr4, active compounds read low 1.03 | locus YAL026C, strain drs2, active compounds read low 1.01 | locus YAL030W, strain snc1, active compounds read low 1.02 | locus YBL061C, strain skt5, active compounds read low 1.01 | locus YBR009C, strain hhf1, active compounds read low 1.02 | locus YBR023C, strain chs3, active compounds read low 1.02 | locus YBR171W, strain sec66, active compounds read low 1.03 | locus YBR231C, strain swc5, active compounds read low 1.04 | locus YBR279W, strain paf1, active compounds read low 1.01 | locus YCL011C, strain gbp2, active compounds read low 1 | locus YCL016C, strain dcc1, active compounds read low 1.02 | locus YCL061C, strain MRC1, active compounds read low 1.01 | locus YCL069W, strain vba3, active compounds read low 0.996 | locus YCR088W, strain abp1, active compounds read low 1 | locus YDL005C, strain med2, active compounds read low 1.05 | locus YDL040C, strain nat1, active compounds read low 1.03 | locus YDR001C, strain nth1, active compounds read low 1.02 | locus YDR069C, strain doa4, active compounds read low 1.03 | locus YDR137W, strain rgp1, active compounds read low 1.01 | locus YDR159W, strain sac3, active compounds read low 1.04 | locus YDR195W, strain ref2 1.11 | locus YDR297W, strain sur2, active compounds read low 1.03 | locus YDR334W, strain swr1, active compounds read low 1.01 | locus YDR335W, strain msn5, active compounds read low 1.03 | locus YDR392W, strain spt3, active compounds read low 0.955 | locus YEL003W, strain gim4, active compounds read low 1.03 | locus YEL037C, strain rad23, active compounds read low 1.01 | locus YEL061C, strain CIN8 (second series), active compounds read low 1.01 | locus YER015W, strain faa2, active compounds read low 1.02 | locus YER016W, strain bim1, active compounds read low 1.03 | locus YER111C, strain swi4, active compounds read low 1.01 | locus YER155C, strain BEM2 (second series), active compounds read low 1.02 | locus YFR010W, strain ubp6, active compounds read low 1.01 | locus YGL167C, strain pmr1, active compounds read low 1.02 | locus YGL173C, strain kem1, active compounds read low 1.01 | locus YGL227W, strain vid30, active compounds read low 1.03 | locus YGL240W, strain doc1, active compounds read low 1.02 | locus YGL253W, strain hxk2, active compounds read low 1.01 | locus YHR013C, strain ard1, active compounds read low 1.03 | locus YHR027C, strain rpn1, active compounds read low 1.02 | locus YHR030C, strain SLT2, active compounds read low 1.06 | locus YHR079C, strain IRE1, active compounds read low 1.04 | locus YHR142W, strain chs7, active compounds read low 1.01 | locus YJL092W, strain hpr5, active compounds read low 1.02 | locus YJL095W, strain BCK1 (second series), active compounds read low 1.01 | locus YJL095W, strain BCK1, active compounds read low 1.03 | locus YJL115W, strain asf1, active compounds read low 1.04 | locus YJL129C, strain trk1, active compounds read low 1.02 | locus YJL154C, strain vps35, active compounds read low 1.01 | locus YJL164C, strain tpk1, active compounds read low 1 | locus YJL166W, strain qcr8, active compounds read low 1.02 | locus YJL187C, strain SWE1, active compounds read low 1.03 | locus YJR066W, strain TOR1, active compounds read low 0.956 | locus YKL160W, strain elf1, active compounds read low 1 | locus YKR026C, strain gcn3, active compounds read low 1.01 | locus YKR091W, strain srl3, active compounds read low 1.01 | locus YLL001W, strain dnm1, active compounds read low 0.996 | locus YLL026W, active compounds read low 1.02 | locus YLL041C, strain sdh2, active compounds read low 1.01 | locus YLR027C, strain aat2, active compounds read low 1.02 | locus YLR113W, strain HOG1, active compounds read low 1.04 | locus YLR221C, strain rsa3, active compounds read low 0.994 | locus YLR258W, strain gsy2, active compounds read low 1.02 | locus YLR262C, strain YPT6 (second series), active compounds read low 0.974 | locus YLR320W, strain mms22, active compounds read low 0.988 | locus YLR342W, strain FKS1, active compounds read low 1.02 | locus YLR357W, strain rsc2, active compounds read low 1.06 | locus YLR370C, strain arc18, active compounds read low 1.02 | locus YLR384C, strain iki3, active compounds read low 1.03 | locus YML120C, strain ndi1, active compounds read low 1 | locus YMR058W, strain fet3, active compounds read low 1.02 | locus YMR125W, strain sto1, active compounds read low 1.01 | locus YMR129W, active compounds read low 1.02 | locus YMR205C, strain PFK2, active compounds read low 1.04 | locus YMR231W, strain pep5, active compounds read low 1.03 | locus YNL071W, strain lat1, active compounds read low 1 | locus YNL183C, strain NPR1, active compounds read low 0.954 | locus YNL209W, strain ssb2, active compounds read low 1.02 | locus YNL248C, strain rpa49, active compounds read low 1 | locus YNL322C, strain KRE1 (second series), active compounds read low 1.02 | locus YNR049C, strain mso1, active compounds read low 1.02 | locus YOR001W, strain rrp6, active compounds read low 1.01 | locus YOR070C, strain gyp1, active compounds read low 1.02 | locus YOR080W, strain dia2, active compounds read low 1.03 | locus YOR083W, strain WHI5, active compounds read low 0.968 | locus YOR106W, strain vam3, active compounds read low 1.01 | locus YOR231W, strain MKK1, active compounds read low 1.03 | locus YOR265W, strain rbl2, active compounds read low 1.02 | locus YOR270C, strain vph1, active compounds read low 0.932 | locus YOR290C, strain snf2, active compounds read low 1.01 | locus YPL051W, strain arl3, active compounds read low 1.01 | locus YPL078C, strain atp4, active compounds read low 1 | locus YPL106C, strain sse1, active compounds read low 1.02 | locus YPL240C, strain hsp82, active compounds read low 1.04 | locus YPL256C, strain CLN2, active compounds read low 1.12
